Experimental data published in PubChem BioAssay AID1117319 (Southern Research Institute, 2015).
Several values for one entry are separate records, joined by “and”; a condition that tells them apart may be missing. Identical values can stand only once. The campaign covered roughly 260,000 compounds. About 1,500 (0.58%) were called active. About 5% were inconclusive and are not listed. Only a sample is shown. Results with a measured potency or affinity are listed apart. Unmarked numbers belong to inactive results.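 The calls were made as follows: active = inhibition above a set limit at one or more doses, reproduced on every date tested; inconclusive = results disagree between test dates, or hit never tested in dose response; inactive = the rest.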

molecular target: Virion infectivity factor (Human immunodeficiency virus type 1 group M subtype B (isolate BH10)) + Virion infectivity factor (Human immunodeficiency virus type 1 group M subtype B (isolate BRU/LAI)) + Virion infectivity factor (Human immunodeficiency virus type 1 group M subtype B (isolate PCV12)) + Virion infectivity factor (Human immunodeficiency virus type 1 group M subtype B (isolate HXB2)) + DNA dC->dU-editing enzyme APOBEC-3G (Homo sapiens) (UniProt P69720+P69721+P69722+P69723+Q9HC16); experiment: HIV-1 Vif–A3G interaction blockers – biochemical, TR-FRET, GST-Vif 1-94, biotin-A3G peptide, dose response retest, primary screen (AID 1117319); conditions: TR-FRET GST-Vif / biotin-A3G peptide binding; hits give high values;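 also: Vif residues 1-94 fused to GST binding biotinylated APOBEC3G peptide 110-148; 0% = full assay without inhibitor and 100% = GST in place of GST-Vif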

| SMILES | inhibition |
| --- | --- |
| Cc1cc(N/N=C/c2cccc(F)c2)nc(NCc2ccccc2)n1 | 4.51% |
| Nc1cc(=O)nc(SCC(=O)NC2CCCCC2)n1-c1ccccc1 | -0.99% |
| Cc1cccc(-n2c(N)cc(=O)nc2SC(C)C(=O)NC2CCCCC2)c1 (stereo not drawn) | -1.72% |
| O=[N+]([O-])c1ccc(O)c(C2=NNC(c3ccccc3F)C2)c1 (stereo not drawn) | 13.2% |
| O=C(N/N=C/c1cc2c(cc1Br)OCO2)c1ccccn1 | 7.07% |
| O=C(O)c1ccc(S(=O)(=O)N2CCCCCC2)cc1 | 1.58% |
| O=C(O)c1ccc(S(=O)(=O)N2CCCCCCC2)cc1 | 1.86% |
| CC(C)(C)c1cc(NC(=O)COC(=O)C2CC2)n(-c2ccccc2)n1 | -5.93% |
| COc1cc(OC)nc(NC(=O)CN2CCN(c3ccc(F)cc3)CC2)n1 | 4.2% |
| CC(=O)C1=C(C)NC(=O)NC1c1cccs1 (stereo not drawn) | 7.19% |
| CC1=C(C(=O)OC(C)C)C(c2cccs2)C(C(=O)OC(C)C)=C(C)N1 | -3.55% |
| COC(=O)c1ccc2c(=O)n(CC3CCCO3)c(SCC(=O)Nc3ccc(OC)cc3OC)nc2c1 (stereo not drawn) | -7.78% |
| CCCN1C2CCCC1CC(NC(=O)c1cc(OC)c(OC)c(OC)c1)C2 (stereo not drawn) | 9.1% |
| COc1ccc(C(=O)NC2CC3CCCC(C2)N3CC(C)C)cc1OC (stereo not drawn) | -7.52% |
| Cc1noc(C)c1CSc1ncnc2sc3c(c12)CCC3 | -4.14% |
| COc1ccc(/C(N)=N/OC(=O)c2ccco2)cc1 | -1.36% |
| O=C1c2ccccc2-c2c1cccc2C(=O)N1CCN(C(=O)c2ccco2)CC1 | 18.7% |
| CCN1C(=O)c2ccccc2S(=O)c2ccc(C(=O)N3CCN(C(=O)c4ccco4)CC3)cc21 (stereo not drawn) | 1.84% |
| CCOC(=O)c1c(/N=C/c2cccc([N+](=O)[O-])c2O)sc2c1CCC2 | 27% |
| CCCCn1cnc2c(SCc3ccc(Br)cc3)nc(N)nc21 | -11.3% |
| CC(CN(C(N)=O)c1ccccc1O)C(=O)O (stereo not drawn) | 17.1% |
| CC(CC(C)C(=O)Nc1ccccc1C(C)(C)C)C(=O)O (stereo not drawn) | 5.47% |
| CCC1CCCCN1C(=O)COc1cc(=O)n(C)c2ccccc12 (stereo not drawn) | 1.25% |
| O=C1c2cccc(O)c2C(=O)c2c(O)cccc21 | 23.8% |

| SMILES | inhibition |
| --- | --- |
| O=C1c2cccc(NCCNCCO)c2C(=O)c2cccc(NCCNCCO)c21 | -16.1% |
| COc1cccc(NC(=O)CN(C)C(=O)c2ccc(COc3ccccc3)o2)c1 | 10.4% |
| O=C(CSc1ccc(-c2ccccc2)nn1)N1CCOCC1 | 8.48% |
| COc1cc(/C=C2/SC(=NCc3ccccc3)N(Cc3ccccc3)C2=O)ccc1O | -3.52% |
| COc1ccccc1N1CCN(C(=O)c2sc3nc(-c4ccccc4)cn3c2C)CC1 | -3.37% |
| Cc1c(C(=O)N2CCN(c3ccc(F)cc3)CC2)sc2nc(-c3ccccc3)cn12 | -5.76% |
| COc1cccc(/C=N/NC(=O)C(=O)NCc2ccco2)c1O | -4.26% |
| CN(C)CCN=Cc1c(O)n(Cc2ccc3c(c2)OCO3)c(=O)c2ccccc12 | -11.8% |
| CC(Sc1nc2sc3c(c2c(=O)n1-c1ccccc1)CCCC3)C(=O)O (stereo not drawn) | 17% |
| CCn1c(SCC(N)=O)nc2sc3c(c2c1=O)CCCC3 | -2.97% |
| C=CCSc1nc2sc3c(c2c(=O)n1CC)CCC3 | 6.31% |
| CCn1c(SCC(=O)O)nc2sc3c(c2c1=O)CCC3 | 32.7% |
| CC1(C)CC(=O)C=C(c2n[nH]nc2C2CC2)C1 | 4.55% |
| CCN(Cc1ccccc1)C(=O)c1cc(S(=O)(=O)N2CCOCC2)ccc1N1CCCC1 | 3.77% |
| Cc1cc(Nc2ccc(Br)cc2)nc(-c2ccccc2O)n1 | -1.59% |
| CC(=NCc1cccc(Cl)c1)c1nc(-c2ccco2)oc1O | 8.49% |
| O=C(c1cccc(F)c1)N1CCCC(C(=O)N2CCCC2)C1 (stereo not drawn) | -3.84% |
| O=C(Nc1ccc(Oc2ccccc2)cc1)c1ccc(Cn2c(=O)[nH]c3ccsc3c2=O)cc1 | -6.11% |
| Cc1ccccc1NC(=O)CSc1n[nH]c(-c2ccco2)n1 | 9.51% |
| Cc1cccc(NC(=O)CSc2nnc(CNC(=O)c3ccco3)n2C)c1C | -5.41% |
| Cc1cccc(NC(=O)CSc2nnc(-c3ccco3)o2)c1C | -1.43% |
| Cc1cccc(C)c1NC(=O)CSc1nc(-c2ccco2)cc(C(F)(F)F)n1 | -1.99% |
| Cc1ccccc1NC(=O)CSc1nnc(-c2ccco2)n1N | -10.3% |
| Cc1cccc(C)c1NC(=O)CSc1nnc(-c2ccco2)n1N | -0.27% |

| SMILES | inhibition |
| --- | --- |
| CN(C)c1ccc(C(CNS(=O)(=O)c2cccc([N+](=O)[O-])c2)N2CCOCC2)cc1 (stereo not drawn) | -0.61% |
| COc1ccc(CN(CC(=O)NCc2ccc(F)cc2)C(=O)c2ccco2)cc1 | -3.39% |
| O=C(CSc1nnc(-c2cnccn2)n1Cc1ccco1)c1ccc2ccccc2c1 | 4.99% |
| CCn1cc(C(=O)NCc2ccc3c(c2)OCO3)c(=O)c2cc(S(=O)(=O)N3CCOCC3)ccc21 | -9.22% and 8.82% |
| CCOc1ccc(C=NN2CCCCCC2)cc1OCC | -8.05% |
| CCCCC12CN3CC(C)(CN(C1)C31C(=O)N(C)c3ccc(C)cc31)C2=O (stereo not drawn) | 3.69% |
| N#Cc1cccnc1Nc1ccc(Cl)cc1 | 8.98% |
| CN(C(=O)COC(=O)c1ccc(Cl)cc1N)C1CCS(=O)(=O)C1 (stereo not drawn) | -4.2% |
| OCCC1CN(Cc2ccccc2-c2ccco2)CCN1Cc1ccccc1 (stereo not drawn) | 15.2% |
| COc1cc(C2CC(=O)N3CN(Cc4ccco4)CSC3=C2C#N)ccc1OCc1ccccc1 (stereo not drawn) | 24.2% |
| N#CC1=C2SCN(Cc3ccco3)CN2C(=O)CC1c1cccc2ccccc12 (stereo not drawn) | 16% |
| O=C(CN(Cc1ccc(F)cc1)C(=O)CNS(=O)(=O)c1ccccc1)NCC1CCCO1 (stereo not drawn) | 2.58% |
| O=C(OCCN1C(=O)c2ccccc2C1=O)c1cc(S(=O)(=O)N2CCOCC2)ccc1F | -0.69% |
| CC1=C(C(=O)OC2CCCCC2)C(c2ccccc2Br)NC(=O)N1 (stereo not drawn) | -6.38% |
| CNc1cccc2c1C(=O)c1ccccc1C2=O | 7.57% |
| CNC(=S)Nc1ccccc1-c1ccccc1 | -7.68% |
| CCCCOc1ccc(C(=O)NN2C(=O)NC3(CCCCC3)C2=O)cc1OC | 2.72% |
| CC[C@@H](C(=O)n1nc(C)cc1C)[C@H](NS(=O)(=O)c1ccc(C)cc1)c1ccccc1 | -0.92% |
| CCNC(=O)CSc1nnc(-c2cccc(S(=O)(=O)N3CCOCC3)c2)o1 | 4.88% |
| O=C(c1cc(COc2ccc(F)cc2Cl)on1)N1CCCC(c2ccccc2)C1 (stereo not drawn) | 2.73% |
| Cn1c(=O)[nH]c(=O)c2c1nc(N1CCOCC1)n2CCSc1nc2ccccc2[nH]1 | 2.63% |
| CC1(C)Cc2nc3sc4c(SCC(=O)NCc5ccccc5)ncnc4c3cc2CO1 | -70.1% and -107% |
| CC1(C)Cc2nc3sc4c(=O)n(CC(=O)NCc5ccco5)cnc4c3cc2CO1 | 2.08% |
| CC1(C)NC(=O)N(CNc2cc(Cl)ccc2Cl)C1=O | 20.3% |

| SMILES | inhibition |
| --- | --- |
| CCCn1c(SCC(=O)NC)nnc1C(C)C | 6.34% |
| N#Cc1cccc(NC(=O)Cc2ccsc2)c1 | 5.18% |
| N#CC1CN(C(c2ccccc2)c2ccccc2)C1 | -4.6% |
| CCOc1ccc(NC(c2ccccc2)P(=O)(OC)OC)cc1 (stereo not drawn) | 5.04% |
| CCOc1ccc(N(CC(=O)NC(C)CC)S(=O)(=O)c2c(C)noc2C)cc1 (stereo not drawn) | -0.89% |
| CCOc1ccc(N(CC(=O)OC)S(=O)(=O)c2c(C)noc2C)cc1 | -1.15% |
| COC(=O)C1CCN(C(=O)Nc2ccccc2)CC1 | 0.21% |
| COc1cccc(-c2cc3nc4c(c(N5CCC6(CC5)OCCO6)n3n2)CCCC4)c1 | -6.69% |
| COc1cccc(-c2cc(C(F)(F)F)n3nc(N)nc3n2)c1 | 32.2% |
| COc1ccc(N2CCN(CCNC(=O)Nc3ccc(C)c(Cl)c3)CC2)cc1 | 0.91% |
| CCCN(CC(=O)Nc1cccc(S(N)(=O)=O)c1)CC(=O)Nc1ccc(F)c(F)c1F | 9.36% |
| CN(Cc1cnc2nc(N)nc(N)c2n1)c1ccc(C(=O)NC(CCC(=O)O)C(=O)O)c2ccccc12 (stereo not drawn) | 4.59% |
| CN(Cc1cnc2nc(N)nc(N)c2n1)c1ccc(C(=O)NC(CCC(=O)O)C(=O)O)cc1C(F)(F)F (stereo not drawn) | 4.16% |
| OCCNC(=S)Nc1ccc(Cl)c(Cl)c1 | 1.22% |
| COc1ccc(C2CC(=O)N3CN(c4ccc(C)c(Cl)c4)CSC3=C2C#N)cc1OC (stereo not drawn) | 13% |
| COc1ccc(OC)c(C2CC(=O)N3CN(c4ccc(C)c(Cl)c4)CSC3=C2C#N)c1 (stereo not drawn) | 6.54% |
| C=CC1=CCN(S(=O)C(C)(C)C)[C@@H]1CCO (stereo partly drawn) | -5.14% |
| O=C(NNS(=O)(=O)c1ccccc1)c1ccc(O)cc1 | 12.2% |
| C=CCN(C(=O)c1ccccn1)C(C(=O)NCc1ccccc1)c1ccccc1F (stereo not drawn) | 6.79% |
| CCOC(=O)C1CCN(C(c2ccc(OC)c(OC)c2)c2sc3nc(C)nn3c2O)CC1 (stereo not drawn) | -0.48% |
| Cc1nc2sc(C(c3cccs3)N3CCC(C(N)=O)CC3)c(O)n2n1 (stereo not drawn) | 4.3% |
